# In all, about 110,000 compounds went through this assay and about 230 (0.21%) showed an effect of 50% or more. For the sample, strong results were picked, then their nearest neighbours and some compounds at random.
# Target: DPAP1 (Plasmodium falciparum, UniProt Q8IIJ9)
# Experiment: primary screen, percent inhibition; read by cleavage of a fluorogenic dipeptide substrate; higher = more effect of the substance
# Parameters: species or system P. falciparum D10 trophozoite lysates; single well
# 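Also: 30 min substrate incubation versus DMSO and 10 µM JCP410 controls.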
# Sequence of DPAP1 (Q8IIJ9 whole entry, looked up): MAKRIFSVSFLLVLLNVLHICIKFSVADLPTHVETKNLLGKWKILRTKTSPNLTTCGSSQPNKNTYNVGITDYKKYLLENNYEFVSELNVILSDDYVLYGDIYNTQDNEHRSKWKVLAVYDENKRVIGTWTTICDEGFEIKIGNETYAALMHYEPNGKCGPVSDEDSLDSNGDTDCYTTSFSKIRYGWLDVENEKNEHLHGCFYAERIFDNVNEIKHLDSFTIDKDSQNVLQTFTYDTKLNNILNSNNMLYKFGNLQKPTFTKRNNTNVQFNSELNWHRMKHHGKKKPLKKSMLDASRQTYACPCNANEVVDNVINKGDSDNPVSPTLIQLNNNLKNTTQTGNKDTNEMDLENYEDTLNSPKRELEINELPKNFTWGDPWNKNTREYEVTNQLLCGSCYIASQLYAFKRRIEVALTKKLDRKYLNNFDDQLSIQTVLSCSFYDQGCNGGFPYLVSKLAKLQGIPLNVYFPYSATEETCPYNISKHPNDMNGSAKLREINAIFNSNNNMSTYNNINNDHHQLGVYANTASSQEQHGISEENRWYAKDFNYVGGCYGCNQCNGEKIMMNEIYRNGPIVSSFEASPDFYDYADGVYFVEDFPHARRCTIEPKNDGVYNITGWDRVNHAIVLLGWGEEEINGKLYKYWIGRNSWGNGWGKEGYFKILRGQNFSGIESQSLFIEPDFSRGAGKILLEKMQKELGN
row,Compound,% Inhibition @ 10 uM [%]
1,CCCCCCCc1c(C#N)c(N)nc(S)c1C#N,71.3
2,N#CC1=C(N)SC(N)=C(C#N)C1c1ccc(Cl)cc1,50.8
3,Cc1ccc(O)c(/C=N/c2c(C)nn(C)c2C)c1,7.26
4,c1cc(CNC2CCCCC2)ccn1,1.84
5,COc1ccc(C(=O)N2CCC(N3CCCCCC3)CC2)cc1,1.91
6,N#Cc1cnn(-c2cc(Oc3ccccc3)nc(-c3ccccc3)n2)c1N,-0.941
7,COc1ccc(Cl)cc1C(=O)Nc1ccc(Br)c(C)n1,70.4
8,CCCCN(CC)C(=O)c1noc2c1COc1ccccc1-2,-1.72
9,Cc1ccc(CNS(=O)(=O)c2cn(C)cn2)cc1,1.47
10,CCOc1ccc(Nc2nc(-c3cccs3)cs2)cc1,-1.37
11,Cc1ccc(CNc2nc3ccccc3c3nc(-c4ccncc4)nn23)cc1,0.981
12,COc1ccc(-c2noc(CCC(=O)NCc3ccc(F)cc3Cl)n2)cc1,60.3
13,CC(C)OCCCNC(=O)c1nn(C)c2c1COc1ccccc1-2,-1.72
14,CCOC(=O)c1sc(-c2ccccc2)nc1-c1ccc([N+](=O)[O-])cc1,2.86
15,CCOC(=O)c1c(C)nc(S)c(C#N)c1-c1ccc(OC)cc1,52.9
16,N=C(NOC(=O)C12CC3CC(CC(C3)C1)C2)c1ccc(Cl)cc1,-0.597
17,CN1CCN(C(=O)Cn2nc(-c3ccc(Cl)cc3)c3ccccc3c2=O)CC1,2.95
18,Cc1ccc(C2=CC(c3cccs3)n3ncnc3N2)cc1C (stereo not shown),1.86
19,O=C(NCc1ccco1)c1ccc(CN2CC(=O)N3CCCCC3C2=O)cc1 (stereo not shown),3.7
20,CCOC(=O)/C(C#N)=C/c1c(Oc2cccc(C)c2C)nc2ccccn2c1=O,77.8
21,C=C(C)COc1ccc2cc(-c3nc4ccccc4s3)c(=O)oc2c1,6.22
22,NC(=O)c1c(NC(=O)COc2ccc(Cl)cc2)sc2c1CCCCCC2,-4.33
23,Cc1cc(N(C)C)c(=O)n(-c2ccccc2)n1,5.74
24,CCCCNc1cc(O)c(CC(=O)Nc2ccccc2)c2cc(OC)c(OC)cc12,25.7
25,CCC1CCC(NCc2ccncc2)CC1 (stereo not shown),-3.42

row,Compound,% Inhibition @ 10 uM [%]
1,O=C(Cn1ncc2c3ccccc3nc-2c1O)N1CCC(c2ccccc2)C1 (stereo not shown),2.36
2,CC1=C(C(=O)Nc2ccc(Br)cn2)C(c2ccccc2C)C2=C(O)CCCC2=N1 (stereo not shown),2.7
3,CC(NC(=O)c1cccs1)c1cc2c(cc1Cl)OCCCO2 (stereo not shown),-1.28
4,O=C(Nc1nc(-c2ccc(Br)cc2)cs1)c1ccco1,-2.99
5,COc1ccc(-n2c3c(c(=O)[nH]c2=O)C(NC(=O)c2ccc(F)cc2)(C(F)(F)F)C(=O)N3)cc1 (stereo not shown),3.57
6,O=C1N=C(N2CCN(Cc3ccccc3)CC2)S/C1=C\c1cccc(O)c1,51
7,COc1cc(OC)cc(C(=O)Nc2ccc3c(c2)oc2ccccc23)c1,-4.91
8,CSc1nc2n(n1)C(c1ccc(F)c(Br)c1)C1=C(O)CC(C)(C)CC1=N2 (stereo not shown),-1.62
9,Sc1nnc2c(n1)[nH]c1ccccc12,38
10,CCOC(=O)/C=C(\C)N1N=C2c3cc(OC)ccc3CCC2C1c1ccc(F)cc1 (stereo not shown),6.33
11,Cc1sc2[nH]c(=S)n(-c3ccc(Cl)cc3)c(=O)c2c1C,51.2
12,CCOc1ccc(C(=O)NCC2CCN(C(=O)c3ccc(OCC)cc3)CC2)cc1,5
13,Cc1ccc2c(c1)c1nnc(S)nc1n2Cc1ccccc1,3.73
14,Cc1cc2ccccc2n1CCNC(=O)C(c1ccccc1)c1ccccc1,-4.89
15,CC1(C)OCCN1C(=O)C(=O)c1c[nH]c2ccccc12,-2.68
16,CCOC(=O)/C=C(\C)N1N=C2c3ccc(OC)cc3CCC2C1c1ccc(OC)cc1 (stereo not shown),60.6
17,CN(C)CCN(C)C1CCN(Cc2ccccc2)CC1,0.162
18,O=C(N/C(=C\c1ccco1)C(=O)N1CCN(C/C=C/c2ccccc2)CC1)c1ccccc1,2.09
19,CCOC(=O)/C=C(\C)N1N=C2c3ccc(OC)cc3CCC2C1c1cccc(F)c1 (stereo not shown),73.1
20,O=C(CSc1ccc(-c2cccs2)nn1)N1CCOCC1,5.85
21,COc1ccc(CNC(=O)c2cc3c(O)nc4ccc(C)cc4c3s2)cc1,1.72
22,COc1ccc(C2=CC(c3ccc(F)c(Br)c3)n3nnnc3N2)cc1 (stereo not shown),1.73
23,CCNc1nc(-c2ccccc2)cs1,89.1
24,COc1ccc(CC(=O)Nc2sc3c(c2C(N)=O)CCCC3)cc1,2.13
25,COc1ccc(C(=O)CCNCCC(=O)O)cc1,30.1

row,Compound,% Inhibition @ 10 uM [%]
1,CS(=O)(=O)c1sc2nc(-c3cccs3)cc(-c3ccccc3)c2c1N,64.2
2,CCCCNC(=O)C(CC)n1nc(C)c2sc3ccccc3c2c1=O (stereo not shown),-2.61
3,N=C1S/C(=C\c2c[nH]nc2-c2ccccc2)C(=O)N1c1nccs1,11.2
4,C=CCOc1ccc(C2c3c(oc4ccccc4c3=O)C(=O)N2c2nc(C)c(C(=O)OC)s2)cc1 (stereo not shown),3.12
5,N#CC1=C(N)Oc2[nH]nc(-c3ccncc3)c2C1c1ccncc1 (stereo not shown),3.92
6,CCOc1ccc(-c2cc(C)n3nc(C(=O)NCc4ccco4)cc3n2)cc1,0.221
7,CCCCCCc1cc2cc(C(=O)O)c(=O)oc2cc1O,4.08
8,Cc1ccc(CNC(=O)C2CCCN(S(=O)(=O)c3cccc4nonc34)C2)cc1 (stereo not shown),-0.668
9,Cc1nc(NC(=O)COc2ccc(C(C)(C)C)cc2)ccc1Br,-7.81
10,O=C(Nc1cccc(Cl)c1)N1CCC(Cc2ccccc2)CC1,0.727
11,COc1ccccc1CC(=N)NOC(=O)c1ccccc1OC,5.37
12,O=C(NCC1CCCO1)c1noc2c1CSc1ccccc1-2 (stereo not shown),19.3
13,O=C1c2cccnc2C(=O)N1Cc1ccc(S(=O)(=O)NCCc2ccc(Cl)cc2)s1,-3.66
14,CSC1=C(C#N)C2(CCCC2)C(C#N)C(=O)N1 (stereo not shown),-0.239
15,COC(=O)C(O)(c1ccc(N)cc1)C(F)(F)F (stereo not shown),0.937
16,COc1cc(/C=C2/NC(=O)N(Cc3ccccc3F)C2=O)cc(Cl)c1O,-1.28
17,CCOC(=O)C1=C(O)/C(=C\c2cc(C)n(-c3ccccc3C(=O)OC)c2C)N=C1C,3.47
18,COc1ccc(C(=O)N2CCN(CC(=O)N3CCOCC3)CC2)cc1,6.33
19,CCCCOc1ccc(C2=NC(=O)/C(=C/c3cccc(OC)c3OC)O2)cc1,2.1
20,CCOc1ccc(C2CC(=O)N3C(=C2C#N)SCC3(O)c2ccc(OCC)cc2)cc1 (stereo not shown),-0.0235
21,Cc1ccc(C)c(-c2csc(Nc3ccc(C)c(Cl)c3)n2)c1,0.912
22,CCCNc1nc(-c2ccc(C)cc2)cs1,3.33
23,CCC1(C)CC(=O)c2c(ccc3oc(C(=O)NCc4ccco4)c(C)c23)O1 (stereo not shown),-2.17
24,Cc1ccc(-c2csc(N)n2)cc1,20.7
25,CC(NC(=O)c1noc2c1COc1ccccc1-2)c1ccc2c(c1)OCCO2 (stereo not shown),21.3

row,Compound,% Inhibition @ 10 uM [%]
1,CN(Cc1ccccc1)Cc1ccc(O)cc1,-1.78
2,Cc1ccc(-c2nnc(SCC(=O)N3CCC(C)CC3)o2)cc1C,1.3
3,CCc1nn(CCCC(=O)NC2CCCCC2C)c(=O)c2cc3occc3n12 (stereo not shown),-0.281
4,CCC(C(=O)Nc1nc2nc(C)cc(O)n2n1)c1ccccc1 (stereo not shown),0.401
5,Cc1ccc(CNC(=O)c2noc3c2COc2ccccc2-3)cc1,72.8
6,COc1ccc(Br)cc1C1CC(=O)N2CN(C)CSC2=C1C#N (stereo not shown),58.8
7,CCn1c2ccc(OC)cc2c2nnc(S)nc21,79.3
8,CCc1ccc(C2C3=C(O)CCCC3=NC(C)=C2C(=O)Nc2ccc(F)cc2)cc1 (stereo not shown),4.11
9,Cc1c(CC(C)C)nc(N)c(C#N)c1-c1ccc(F)cc1,2.92
10,CCc1nn(-c2cc(Oc3ccc(C)cc3)ncn2)c(N)c1C(N)=O,60.5
11,CN1CCN(C(=O)Cn2ncc3c4ccccc4n(C)c3c2=O)CC1,1.41
12,Cc1onc(-c2ccccc2Cl)c1C(=O)NCc1ccc2c(c1)OCO2,-6.92
13,OCC(O)Cn1c2ccccc2c2ccccc21 (stereo not shown),1.44
14,N#CC1=C2SCN(CCN3CCOCC3)CN2C(=O)CC1c1ccc(F)cc1 (stereo not shown),49.5
15,Cc1cccc(Cc2c(C)nc3c(C(=O)NCCc4ccccc4)cnn3c2C)c1,-16.3
16,CCn1cc(CNC(=O)c2cc(-c3ccccc3OC)nc3ccccc23)cn1,-10.2
17,CCc1ccc(CNC(=O)C(CC)n2nc(C)c3sc4ccccc4c3c2=O)cc1 (stereo not shown),90.8
18,CN(CCNC(=O)c1noc2c1COc1ccccc1-2)C1CCCCC1,2.73
19,O=C(O)CCC(=O)Nc1ccc(S(=O)(=O)NC2CCCCC2)cc1,1.49
20,OC1(c2ccc(Br)cc2)CCN(Cc2cccc(Cl)c2)CC1,-3.6
21,COc1ccc2nc3sc(C(=O)N4CCOCC4)cc3cc2c1,89.7
22,O=C(Nc1cnn(Cc2ccccc2)c1)C1CCCC1,-1.78
23,CCOC(=O)C1=NNC2C(=O)N(c3ccc(F)cc3)C(=O)C12 (stereo not shown),-5.48
24,COc1ccc(C2=NN3C(C2)c2cc(Cl)ccc2OC3(C)C)cc1 (stereo not shown),50.9
25,c1ccc2c(c1)CCN(c1ncnc3c1nnn3Cc1cccc3ccccc13)C2,-0.0678

# Source: PMC6919601, “Identification of Plasmodium dipeptidyl aminopeptidase allosteric inhibitors by high throughput screening” (PLoS ONE, 2019)
